# Results taken from PubChem BioAssay AID1159580 (chemical genetic matrix, 2015).
# Values joined by “and” are separate entries in the source; they are usually repeats but may differ in a detail not shown here. Equal entries are not always repeated. Out of some 5,500 compounds screened, about 2,000 (36%) were called active. Roughly 18% stayed inconclusive and do not appear here. Some of the results follow. Unmarked numbers belong to inactive results. Cut-off read from the data, not from the text of the source: active = normalized growth mostly below about 0.91 (no sharp cut-off); inconclusive = no clear call, values can overlap the other calls; inactive = mostly above about 0.92.
# Assay: chemical genetic growth profiling, strain panel (AID 1159580);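 note: tested at 20 µM; growth read once vehicle control cultures reached saturation at 30 °C; 1 = growth at the plate median or of vehicle wells; lower values mean less growth of the strain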
# Settings: S. cerevisiae deletion strains, growth OD
smiles,measurement,setting,value
COc1ccc2c(c1)OC1(O)COc3cc(OC)c(OC)cc3C1=C2 (stereo unspecified),normalized growth,"locus YAL013W, strain DEP1, stronger effect = lower value",0.99
same,normalized growth,"locus YAL021C, strain ccr4, stronger effect = lower value",1
same,normalized growth,"locus YAL026C, strain drs2, stronger effect = lower value",0.97
same,normalized growth,"locus YAL030W, strain snc1, stronger effect = lower value",0.973
same,normalized growth,"locus YBL061C, strain skt5, stronger effect = lower value",0.968
same,normalized growth,"locus YBR009C, strain hhf1, stronger effect = lower value",1
same,normalized growth,"locus YBR021W, strain FUR4, stronger effect = lower value",1.01
same,normalized growth,"locus YBR023C, strain chs3, stronger effect = lower value",0.979
same,normalized growth,"locus YBR171W, strain sec66, stronger effect = lower value",0.965
same,normalized growth,"locus YBR229C, strain ROT2, stronger effect = lower value",1.01
same,normalized growth,"locus YBR231C, strain swc5, stronger effect = lower value",0.939
same,normalized growth,"locus YBR279W, strain paf1, stronger effect = lower value",0.984
same,normalized growth,"locus YCL011C, strain gbp2, stronger effect = lower value",0.983
same,normalized growth,"locus YCL016C, strain dcc1, stronger effect = lower value",1.01
same,normalized growth,"locus YCL029C, strain bik1, stronger effect = lower value",0.981
same,normalized growth,"locus YCL069W, strain vba3, stronger effect = lower value",0.988
same,normalized growth,"locus YCR088W, strain abp1, stronger effect = lower value",0.978
same,normalized growth,"locus YDL005C, strain med2, stronger effect = lower value",0.978
same,normalized growth,"locus YDL035C, strain GPR1, stronger effect = lower value",0.974
same,normalized growth,"locus YDL040C, strain nat1, stronger effect = lower value",0.971
same,normalized growth,"locus YDL074C, strain BRE1, stronger effect = lower value",0.992
same,normalized growth,"locus YDL101C, strain DUN1, stronger effect = lower value",1.02
same,normalized growth,"locus YDL134C, strain PPH21, stronger effect = lower value",1.01
same,normalized growth,"locus YDL185W, strain tfp1, stronger effect = lower value",0.983
same,normalized growth,"locus YDL192W, strain arf1, stronger effect = lower value",0.977
same,normalized growth,"locus YDR001C, strain nth1, stronger effect = lower value",0.98
same,normalized growth,"locus YDR069C, strain doa4, stronger effect = lower value",0.961
same,normalized growth,"locus YDR101C, strain arx1, stronger effect = lower value",0.972
same,normalized growth,"locus YDR137W, strain rgp1, stronger effect = lower value",0.934
same,normalized growth,"locus YDR150W, strain NUM1, stronger effect = lower value",1.01
same,normalized growth,"locus YDR159W, strain sac3, stronger effect = lower value",0.897
same,normalized growth,"locus YDR162C, strain NBP2, stronger effect = lower value",1.01
same,normalized growth,"locus YDR195W, strain ref2",0.992
same,normalized growth,"locus YDR297W, strain sur2, stronger effect = lower value",0.978
same,normalized growth,"locus YDR318W, strain mcm21, stronger effect = lower value",0.949
same,normalized growth,"locus YDR334W, strain swr1, stronger effect = lower value",0.982
same,normalized growth,"locus YDR335W, strain msn5, stronger effect = lower value",0.996
same,normalized growth,"locus YDR388W, stronger effect = lower value",0.981
same,normalized growth,"locus YDR392W, strain spt3, stronger effect = lower value",0.734 (active)
same,normalized growth,"locus YDR502C, strain sam2, stronger effect = lower value",0.985
same,normalized growth,"locus YEL003W, strain gim4, stronger effect = lower value",0.962
same,normalized growth,"locus YEL037C, strain rad23, stronger effect = lower value",0.99
same,normalized growth,"locus YEL061C, strain CIN8 (second series), stronger effect = lower value",0.978
same,normalized growth,"locus YEL061C, strain CIN8, stronger effect = lower value",1
same,normalized growth,"locus YER015W, strain faa2, stronger effect = lower value",0.993
same,normalized growth,"locus YER016W, strain bim1, stronger effect = lower value",0.971
same,normalized growth,"locus YER110C, stronger effect = lower value",0.976
same,normalized growth,"locus YER111C, strain swi4, stronger effect = lower value",0.97
same,normalized growth,"locus YER155C, strain BEM2 (second series), stronger effect = lower value",0.904
same,normalized growth,"locus YER155C, strain BEM2, stronger effect = lower value",1
same,normalized growth,"locus YER167W, strain BCK2, stronger effect = lower value",0.963
same,normalized growth,"locus YFR010W, strain ubp6, stronger effect = lower value",0.965
same,normalized growth,"locus YGL078C, strain dbp3, stronger effect = lower value",1.01
same,normalized growth,"locus YGL086W, strain mad1, stronger effect = lower value",0.97
same,normalized growth,"locus YGL167C, strain pmr1, stronger effect = lower value",0.985
same,normalized growth,"locus YGL173C, strain kem1, stronger effect = lower value",0.94
same,normalized growth,"locus YGL227W, strain vid30, stronger effect = lower value",0.978
same,normalized growth,"locus YGL240W, strain doc1, stronger effect = lower value",0.942
same,normalized growth,"locus YGL248W, strain PDE1, stronger effect = lower value",1.01
same,normalized growth,"locus YGL253W, strain hxk2, stronger effect = lower value",0.929
same,normalized growth,"locus YGR078C, strain PAC10, stronger effect = lower value",0.985
same,normalized growth,"locus YGR135W, strain pre9, stronger effect = lower value",0.985
same,normalized growth,"locus YGR229C, strain SMI1, stronger effect = lower value",0.967
same,normalized growth,"locus YGR252W, strain gcn5, stronger effect = lower value",0.873
same,normalized growth,"locus YHR013C, strain ard1, stronger effect = lower value",0.977
same,normalized growth,"locus YHR027C, strain rpn1, stronger effect = lower value",0.986
same,normalized growth,"locus YHR030C, strain SLT2, stronger effect = lower value",0.996 and 0.931
same,normalized growth,"locus YHR079C, strain IRE1 (second series), stronger effect = lower value",0.972
same,normalized growth,"locus YHR079C, strain IRE1, stronger effect = lower value",0.925
same,normalized growth,"locus YHR094C, strain hxt1, stronger effect = lower value",0.989
same,normalized growth,"locus YHR129C, strain ARP1, stronger effect = lower value",1.01
same,normalized growth,"locus YHR142W, strain chs7, stronger effect = lower value",0.926
same,normalized growth,"locus YHR200W, strain rpn10, stronger effect = lower value",0.972
same,normalized growth,"locus YIL066C, strain RNR3, stronger effect = lower value",0.986
same,normalized growth,"locus YIL073C, strain SPO22, stronger effect = lower value",0.895
same,normalized growth,"locus YIL125W, strain kgd1, stronger effect = lower value",0.997
same,normalized growth,"locus YIR030C, strain dcg1, stronger effect = lower value",0.987
same,normalized growth,"locus YJL092W, strain hpr5, stronger effect = lower value",0.979
same,normalized growth,"locus YJL095W, strain BCK1 (second series), stronger effect = lower value",0.98
same,normalized growth,"locus YJL095W, strain BCK1, stronger effect = lower value",0.965 and 0.92
same,normalized growth,"locus YJL115W, strain asf1, stronger effect = lower value",0.983
same,normalized growth,"locus YJL129C, strain trk1, stronger effect = lower value",0.979
same,normalized growth,"locus YJL134W, strain LCB3, stronger effect = lower value",1
same,normalized growth,"locus YJL154C, strain vps35, stronger effect = lower value",0.977
same,normalized growth,"locus YJL164C, strain tpk1, stronger effect = lower value",0.983
same,normalized growth,"locus YJL166W, strain qcr8, stronger effect = lower value",0.948
same,normalized growth,"locus YJL168C, strain set2, stronger effect = lower value",0.989
same,normalized growth,"locus YJL187C, strain SWE1 (second series), stronger effect = lower value",1.01
same,normalized growth,"locus YJL187C, strain SWE1, stronger effect = lower value",0.999
same,normalized growth,"locus YJR043C, strain POL32, stronger effect = lower value",0.97
same,normalized growth,"locus YJR066W, strain TOR1, stronger effect = lower value",0.9
